Reference: PubChem BioAssay (EPA / NIEHS)
Where a structure was tested more than once in an assay, its records may differ in their call. Calls of active or inactive are those of the source. Rule for the calls: active = hit-call score of the fitted dose curve at least 0.9, where 1 is the maximum; inactive = score below 0.9.

read-out: Macrophage colony-stimulating factor (MCSF), CSF1 (gene 1435); assay: BSK_LPS_MCSF: BioMAP Diversity Plus: LPS Assay for Macrophage colony-stimulating factor (MCSF) Biomarker Activity (AID 2283083); conditions: primary human HUVEC with PBMC; actives raise or lower the signal
Summary of the method: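 Bidirectional fitting against DMSO was applied to M-CSF levels read by ELISA at 24 h post-dose. The system pairs human umbilical vein endothelium with peripheral blood mononuclear cells; parallel SRB staining tracked cytotoxicity.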

Which outcome does the source give for `CCCCCCCCCCCCCCCCOS(=O)(=O)O` here?
Its outcome is “inactive”.

With `O=C(NO)C1(NS(=O)(=O)c2ccc(Oc3ccc(F)cc3)cc2)CCOCC1` as the compound, how does the outcome read?
The outcome was “inactive”.

With `CC(C)CC(C)O` (stereo not given) as the compound, how does the outcome read?
The outcome was “inactive”.

`CC(C)CCCCCCOC(=O)C1CCCCC1C(=O)OCCCCCCC(C)C` (stereo not given) was tested. Which outcome did it give?
The outcome was “inactive”.

For `CC(=O)c1ccccc1`, which outcome is on record?
Its outcome is “inactive”.

Which outcome does the source give for `c1ccc2cc3ccccc3cc2c1` here?
Its outcome is “inactive”.

For `Cc1ncc([C@@H](CCCCCCc2ccc3c(n2)NCCC3)CC(=O)O)cn1`, which outcome is on record?
The outcome was “inactive”.

For `CC(C)c1nnc2ccc(-c3ocnc3-c3cc(F)ccc3F)cn12`, which outcome is on record?
The outcome was “inactive”.

With `COCc1nnc(-c2ccc[n+]([O-])c2)n1-c1c(Cl)c(Cl)cc2[nH]c(=O)c(=O)[nH]c12` as the compound, how does the outcome read?
Its outcome is “inactive”.

For `O=C(O)c1cccc(C(=O)O)c1`, which outcome is on record?
Its outcome is “inactive”.

For `CCCC(CCC)C(=O)O`, which outcome is on record?
The outcome was “inactive”.

For `C[C@@H](Oc1ccc(CNC(=O)c2cccnc2Oc2ccc3c(c2)OCO3)c(F)c1)C(=O)O`, which outcome is on record?
The outcome was “inactive”.

`OC[C@H]1O[C@@](CO)(O[C@H]2O[C@H](CO)[C@@H](O)[C@H](O)[C@H]2O)[C@@H](O)[C@@H]1O` was tested. Which outcome did it give?
The outcome was “inactive”.

Which outcome does the source give for `CCCCCCCCCC` here?
Its outcome is “inactive”.

Which outcome does the source give for `OCCOCCOCCO` here?
Its outcome is “inactive”.

How did the outcome turn out when `c1ccc2ncccc2c1` was run?
The outcome was “inactive”.

For `COc1cc(C(C)C)c2c(c1)S(=O)(=O)N(COc1cc(=O)n3cccc(OCCN4CCCCC4)c3n1)C2=O`, which AC50 is on record?
The AC50 was 5 µM (active).

How did the outcome turn out when `S=P(N1CC1)(N1CC1)N1CC1` was run?
The outcome was “inactive”.

`OC(O)(C(F)C(O)(O)C(F)(F)F)C(F)(F)F` was tested. Which outcome did it give?
The outcome was “inactive”.

For `NCC(F)(F)C(F)(F)C(F)(F)C(F)(F)F`, which outcome is on record?
The outcome was “inactive”.

`c1ccc2c(c1)-c1cccc3c1c-2cc1ccccc13` was tested. Which outcome did it give?
The outcome was “inactive”.

For `Nc1ccn([C@@H]2O[C@H](CO)[C@@H](O)[C@@H]2O)c(=O)n1`, which outcome is on record?
The outcome was “inactive”.

How did the outcome turn out when `CC(C)C(=O)Nc1ccc([N+](=O)[O-])c(C(F)(F)F)c1` was run?
Its outcome is “inactive”.

How did the outcome turn out when `CCOC(N)=O` was run?
The outcome was “inactive”.

How did the outcome turn out when `CC[C@H](C)C(=O)O[C@H]1C[C@H](O)C=C2C=C[C@H](C)[C@H](CC[C@@H](O)C[C@@H](O)CC(=O)O)[C@H]21` was run?
Its outcome is “inactive”.

How did the outcome turn out when `O=C(O)c1ccc2c(c1)nc(C(=O)NC1CCN(C3CC3)CC1)n2Cc1cc(-c2ccc(Cl)s2)on1` was run?
The outcome was “inactive”.

For `NC(=O)N1c2ccccc2C=Cc2ccccc21`, which outcome is on record?
The outcome was “inactive”.

read-out: Tissue Factor, F3 (gene 2152); assay: BSK_LPS_TissueFactor: BioMAP Diversity Plus: LPS Assay for Tissue Factor Biomarker Activity (AID 2283084); conditions: primary human HUVEC with PBMC; actives raise or lower the signal
Summary of the method: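 Compound was added to an endothelial cell/PBMC co-culture, and after 24 h tissue factor (CD142) was read by ELISA. Gain or loss of signal was fitted against a DMSO baseline, and parallel SRB staining (560 nm) tracked overt cytotoxicity.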

For `CCCCCCCCCCCCCCCCOS(=O)(=O)O`, which outcome is on record?
Its outcome is “inactive”.

`O=C(NO)C1(NS(=O)(=O)c2ccc(Oc3ccc(F)cc3)cc2)CCOCC1` was tested. Which outcome did it give?
The outcome was “inactive”.

Which outcome does the source give for `CC(C)CC(C)O` (stereo not given) here?
The outcome was “inactive”.

With `CC(C)CCCCCCOC(=O)C1CCCCC1C(=O)OCCCCCCC(C)C` (stereo not given) as the compound, how does the outcome read?
Its outcome is “inactive”.

With `CC(=O)c1ccccc1` as the compound, how does the outcome read?
The outcome was “inactive”.

Which outcome does the source give for `c1ccc2cc3ccccc3cc2c1` here?
Its outcome is “inactive”.

How did the outcome turn out when `Cc1ncc([C@@H](CCCCCCc2ccc3c(n2)NCCC3)CC(=O)O)cn1` was run?
The outcome was “inactive”.

For `CC(C)c1nnc2ccc(-c3ocnc3-c3cc(F)ccc3F)cn12`, which AC50 is on record?
The AC50 was 0.356 µM (active).

Which outcome does the source give for `COCc1nnc(-c2ccc[n+]([O-])c2)n1-c1c(Cl)c(Cl)cc2[nH]c(=O)c(=O)[nH]c12` here?
Its outcome is “inactive”.

For `O=C(O)c1cccc(C(=O)O)c1`, which outcome is on record?
Its outcome is “inactive”.

With `CCCC(CCC)C(=O)O` as the compound, how does the outcome read?
Its outcome is “inactive”.

`C[C@@H](Oc1ccc(CNC(=O)c2cccnc2Oc2ccc3c(c2)OCO3)c(F)c1)C(=O)O` was tested. Which outcome did it give?
The outcome was “inactive”.

For `OC[C@H]1O[C@@](CO)(O[C@H]2O[C@H](CO)[C@@H](O)[C@H](O)[C@H]2O)[C@@H](O)[C@@H]1O`, which outcome is on record?
Its outcome is “inactive”.

For `CCCCCCCCCC`, which outcome is on record?
The outcome was “inactive”.

How did the outcome turn out when `OCCOCCOCCO` was run?
Its outcome is “inactive”.

Which outcome does the source give for `c1ccc2ncccc2c1` here?
The outcome was “inactive”.

Which outcome does the source give for `COc1cc(C(C)C)c2c(c1)S(=O)(=O)N(COc1cc(=O)n3cccc(OCCN4CCCCC4)c3n1)C2=O` here?
The outcome was “inactive”.

How did the outcome turn out when `S=P(N1CC1)(N1CC1)N1CC1` was run?
The outcome was “inactive”.

For `OC(O)(C(F)C(O)(O)C(F)(F)F)C(F)(F)F`, which AC50 is on record?
The AC50 was 0.308 µM (active).

And the outcome?
Its outcome is “inactive”.

With `NCC(F)(F)C(F)(F)C(F)(F)C(F)(F)F` as the compound, how does the outcome read?
Its outcome is “inactive”.

With `c1ccc2c(c1)-c1cccc3c1c-2cc1ccccc13` as the compound, how does the AC50 read?
The AC50 was 0.552 µM (active).

With `Nc1ccn([C@@H]2O[C@H](CO)[C@@H](O)[C@@H]2O)c(=O)n1` as the compound, how does the outcome read?
Its outcome is “inactive”.

Which outcome does the source give for `CC(C)C(=O)Nc1ccc([N+](=O)[O-])c(C(F)(F)F)c1` here?
Its outcome is “inactive”.

How did the outcome turn out when `CCOC(N)=O` was run?
The outcome was “inactive”.

How did the outcome turn out when `CC[C@H](C)C(=O)O[C@H]1C[C@H](O)C=C2C=C[C@H](C)[C@H](CC[C@@H](O)C[C@@H](O)CC(=O)O)[C@H]21` was run?
Its outcome is “inactive”.

`O=C(O)c1ccc2c(c1)nc(C(=O)NC1CCN(C3CC3)CC1)n2Cc1cc(-c2ccc(Cl)s2)on1` was tested. Which outcome did it give?
The outcome was “inactive”.

For `NC(=O)N1c2ccccc2C=Cc2ccccc21`, which outcome is on record?
Its outcome is “inactive”.
